PubChem BioAssay AID2650 (Broad Institute, 2010)
Hit rate of the full screen: of about 320,000 compounds, about 320 (0.1%) were called active.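 The calls were made as follows: active = more than half of replicates show inhibition above 20%; inconclusive = some but at most half of replicates above 20% inhibition; inactive = no replicate shows inhibition above 20%.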 The sample as a whole holds a higher share of actives than the screen did. Non-standard residues stand in square brackets, D forms with d. Residues, ends and D or L forms follow the SMILES beside them. ξ: configuration not given here. ξM = CSCCC(N)C(=O)O

The compounds below were run against Glycogen synthase kinase-3 alpha (Homo sapiens) (UniProt P49840) (assay: blockers of GSK3A enzyme activity – biochemical, luminescence, cell-free homogeneous, HTS, primary screen (AID 2650;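 also: GST-tagged GSK-3 alpha with peptide substrate and 25 µM ATP; 0% = DMSO neutral wells and 100% = GW8510 positive control wells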)). Details: GSK-3 alpha kinase, ADP-Glo luminescence, 60 min; at 10 µM; stronger effect = higher value.
Chain of Glycogen synthase kinase-3 alpha (Homo sapiens) (P49840 whole entry, looked up): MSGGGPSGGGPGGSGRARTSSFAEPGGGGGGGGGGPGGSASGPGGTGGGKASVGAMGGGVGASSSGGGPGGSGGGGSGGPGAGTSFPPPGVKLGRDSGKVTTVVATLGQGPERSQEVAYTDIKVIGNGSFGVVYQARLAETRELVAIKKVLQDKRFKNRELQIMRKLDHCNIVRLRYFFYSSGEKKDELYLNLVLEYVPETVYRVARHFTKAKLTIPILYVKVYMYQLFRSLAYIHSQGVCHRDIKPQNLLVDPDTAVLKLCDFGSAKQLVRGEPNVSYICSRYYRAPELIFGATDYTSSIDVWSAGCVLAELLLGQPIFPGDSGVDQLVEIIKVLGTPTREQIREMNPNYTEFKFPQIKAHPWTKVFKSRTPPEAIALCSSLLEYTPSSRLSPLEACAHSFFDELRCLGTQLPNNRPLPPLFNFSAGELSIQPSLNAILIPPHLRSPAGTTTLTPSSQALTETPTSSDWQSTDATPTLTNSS

SMILES | inhibition
CC(Sc1nc2cc(Cl)ccc2s1)C(=O)Nc1ccc2c(c1)OCO2 (stereo not drawn) | -2.34% (inactive)
Nc1nonc1-n1nnc(C(=O)N/N=C/c2ccccc2O)c1CN1CCCC1 | 49.8% (inactive)
Cc1ccc(N2C(=O)CC(N3CCSCC3)C2=O)c(C)c1 (stereo not drawn) | -1.07% (inactive)
Cc1cc(C)c(C(=O)CSc2nc(C)cc(=O)[nH]2)c(C)c1 | -3.36% (inactive)
O=C(CN1C(=O)NC2(CCCCCC2)C1=O)NCc1ccc(F)cc1 | -1.44% (inactive)
CCOC(=O)CN(C(=O)COc1nc(-c2ccccc2)cc(C)c1C#N)c1ccc(F)cc1 | 0.174% (inactive)
COC(=O)C(C)Oc1ccc2c(c1)O/C(=C\c1cccc(Br)c1)C2=O (stereo not drawn) | -0.218% (inactive)
CC1CC(=NNC(=O)C2COc3ccccc3O2)CC(C)(C)C1 (stereo not drawn) | 0.373% (inactive)
CC(=O)Nc1ccc(NC(=O)CC2CCCC2)cc1 | 0.623% (inactive)
Cc1cc2cc3c(cc2nc1SCC(=O)Nc1c(C)cccc1C)CCC3 | -3.92% (inactive)
CCCOc1ccc(Cc2c(O)nc(N)[nH]c2=O)cc1C | -0.849% (inactive)
O=C(OCC(=O)N(CCc1ccccc1)Cc1ccccc1)c1ccccc1[N+](=O)[O-] | 0.711% (inactive)
COc1ccc(N=Nc2c(-c3ccc(OC)cc3)[nH]oc2=O)cc1 | -3.99% (inactive)
O=C(CN1CCN(c2ccc(O)cc2)CC1)NC1CCCc2ccccc21 (stereo not drawn) | -2.3% (inactive)
Nc1nc(NCCCN2CCOCC2)nc(Nc2ccccc2)c1[N+](=O)[O-] | 90.9% (active)
CCN1CCN(c2c(Cl)cccc2NC(=O)c2ccc(Br)o2)CC1 | 84.2% (active)
CCc1ccccc1NC(=O)CSc1nnc(-c2ccncc2)o1 | 0.246% (inactive)
O=C(Nc1cccc(Cl)c1N1CCOCC1)c1cccnc1 | 1.42% (inactive)
CCCCOC(=O)Nc1sc2nc(C)cc(C)c2c1-n1cccc1 | 3.59% (inactive)
COc1ccc(C(=O)NCc2ccccc2C)cc1S(=O)(=O)NC1CCCC1 | -2.96% (inactive)
Cn1c(=O)c2[nH]c(NCC3CCCO3)nc2n(-c2ccccc2)c1=O (stereo not drawn) | 53.4% (active)
Cc1cc(C)cc(N(CCC#N)C(=O)CN2C(=O)NC3(CCCC3)C2=O)c1 | -1.84% (inactive)
C=CCC[C@H](Cc1ccc(F)cc1)C(=O)OC[C@@H](NC(=O)[C@@H](CC=C)CC(=O)N[C@H](CO)Cc1ccccc1)C(C)(C)C | -1.79% (inactive)

SMILES | inhibition
OC(COCC1COc2ccccc2O1)CN1CCN(c2ccc(F)cc2)CC1 (stereo not drawn) | -3.09% (inactive)
Cc1c(Cl)cccc1NC(=O)NCc1ccc(C)n1C | -2.74% (inactive)
OCCCNc1nc(-c2ccccc2)c2cc(Cl)ccc2n1 | 1.49% (inactive)
N#Cc1c(-c2ccccc2)cc(-c2ccccc2)nc1SCC(=O)O | -8.49% (inactive)
N#CCc1c(C#N)c(N)nc(N2CCCC2)c1C#N | 5.31% (inactive)
O=C(CNC(=O)OCc1ccccc1)Oc1cc2oc(=O)cc(-c3ccccc3)c2cc1Cl | -0.182% (inactive)
Cc1ccc(S(=O)(=O)NCC2CCC(C(=O)N3CCOCC3)CC2)cc1 (stereo not drawn) | -1.46% (inactive)
CC(C)(C)OC(=O)C[C@@H]1C/C=C\C[C@H](CC(=O)N[C@@H](CO)Cc2ccccc2)C(=O)N[C@H](Cc2ccccc2)COC1=O | 0.493% (inactive)
CC(C)n1cnc2c(Nc3cccc(Cl)c3)nc(N(CCO)CCCO)nc21 | 9.71% (inactive)
COC(=O)CNC(=O)C(CCSC)NC(C)=O (stereo not drawn) (Ac-[ξM]-Gly-OMe) | -4.49% (inactive)
COc1ccc(/C=C/C(=O)OCC(=O)NC2CCCCCC2)cc1OC | -0.779% (inactive)
CC1CCc2c(nc3ncnn3c2Nc2ccc(OC(F)(F)F)cc2)C1 (stereo not drawn) | 3.32% (inactive)
O=C(CCNS(=O)(=O)c1ccc(Br)s1)NCc1ccccc1Cl | 0.12% (inactive)
CCCC1NC(=S)NC(C)=C1C(C)=O (stereo not drawn) | -1.05% (inactive)
OCCC1CN(Cc2cccc(OC3CCCC3)c2)CCN1Cc1ccsc1 (stereo not drawn) | -2.02% (inactive)
FC(F)(F)COc1nc(N2CCCCC2)nc(N2CCNCC2)n1 | -3.54% (inactive)
O=C(NCc1cccs1)c1ccc(CS(=O)Cc2ccccc2Cl)o1 (stereo not drawn) | 2.9% (inactive)
COC(=O)c1ccc(C23CC4(C2)[C@H](CN(Cc2cccnc2)[C@@H]4c2ccccc2)C3c2ccc(Cl)nc2)cc1 (stereo partly drawn) | -1.59% (inactive)
CCn1c(SC(C)C(=O)Nc2ccc(N3CCOCC3)cc2)nnc1-c1ccco1 (stereo not drawn) | -7.92% (inactive)
CC[C@H](C)C(=O)N[C@H]1CCCN1C(=O)/C=C/c1ccccc1 | -0.364% (inactive)
CC1CCCCC12NC(=O)N(CC(=O)OCC(=O)NCc1ccc(F)cc1)C2=O (stereo not drawn) | -2.66% (inactive)
Cc1ccc(C(=O)N/N=C\c2cc(Br)c(Br)o2)cn1 | 2.23% (inactive)
CC(=NNC(=O)c1ccc2nc[nH]c2c1)c1ccc(Br)cc1 | 0.652% (inactive)

SMILES | inhibition
CCOC(=O)/C=C/c1ccc(C(F)(F)F)cc1S(=O)(=O)NC(C)(C)C | 0.204% (inactive)
COC(=O)c1sc(N)c(C(=O)OC)c1COC(=O)CNS(=O)(=O)c1ccc(C)cc1 | -5.73% (inactive)
Cn1c(-c2ccc(F)cc2)cc2onc(-c3ccccc3Cl)c2c1=O | -1.73% (inactive)
O=c1c2c3c(sc2n(CCN2CCCC2)c(=O)n1Cc1ccccc1)CCCCC3 | 0.297% (inactive)
CC(=O)N1CCc2cc(S(=O)(=O)NC3CCCCC3)ccc21 | 1.13% (inactive)
O=C1/C(=C/c2ccc3c(c2)OCO3)Oc2cc(OCC(=O)N3CC(O)C[C@H]3C(=O)O)ccc21 (stereo partly drawn) | 58.3% (active)
CC(C)(C)NS(=O)(=O)NC(=O)C1=C(N2CCCC2)COC1=O | -2.51% (inactive)
O=C(OCC1O[C@@H](OC(=O)c2cc(O)c(O)c(O)c2)[C@@H](OC(=O)c2cc(O)c(O)c(O)c2)[C@@H](OC(=O)c2cc(O)c(O)c(O)c2)[C@@H]1OC(=O)c1cc(O)c(O)c(O)c1)c1cc(O)c(O)c(O)c1 (stereo partly drawn) | 57.5% (active)
O=S(=O)(NC1CC2CCC1C2)c1ccc(Cl)cc1 (stereo not drawn) | -0.939% (inactive)
CCCCN(CC)CCNC(=O)c1[nH]c(C)c(C(C)=O)c1C | 1.47% (inactive)
CCOc1ccc(CCNC(=O)C(CC)n2nc(C)n3c(cc4sccc43)c2=O)cc1OCC (stereo not drawn) | 8.43% (inactive)
C=CCNc1nc(N)c([N+](=O)[O-])c(NC2CCCCC2)n1 | 0.434% (inactive)
Cc1noc(/C=C/c2ccco2)c1S(=O)(=O)N1CCC(C(=O)N2CCc3ccccc32)CC1 | -1.67% (inactive)
COc1cccc(CNC(=O)C2CCCN(c3ncnc4c3nc3n4CCCCC3)C2)c1 (stereo not drawn) | 0.554% (inactive)
CCCCN(CCCC)CCC(O)c1cc2c(Cl)cc(Cl)cc2c2cc(C(F)(F)F)ccc12 (stereo not drawn) | -3.02% (inactive)
CC(C)(C)c1nc(NCC2CCCO2)c2nnn(Cc3ccccc3)c2n1 (stereo not drawn) | -0.49% (inactive)
CS(=O)(=O)N(CC(=O)NC1CCCC1)Cc1ccc(F)cc1 | 10.3% (inactive)
CCn1c(SC)nc(O)c(C(c2ccc(OC)c(O)c2)c2c(O)nc(SC)n(CC)c2=O)c1=O | -6.95% (inactive)
Nn1c(SCC(=O)Nc2ccc3c(c2)CCC3)nnc1C1CC1 | -1.28% (inactive)
O=C(O)C1=CCCN(CCON=C(c2ccccc2)c2ccccc2)C1 | -1.9% (inactive)
COc1cc2c(cc1OC)CC1(CCCCC1)N=C2 | 0.717% (inactive)
O=C(Nc1ccccc1-c1nnn(CC(=O)N2CCCc3ccccc32)n1)c1cccc(Cl)c1 | -2.04% (inactive)
